Experimental data reported in PubChem BioAssay.
The source made the active and inactive calls. Unless noted, the rule behind the calls is not given here.

Experiments:
[1] = test system: Wnt5a (protein binding on small-molecule microarray); experiment: small molecules binding Wnt5a protein – biophysical, small-molecule microarray, 635/667 nm fluorescence, primary screen (AID 1142); settings: 635 nm fluorescence, higher = more signal;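 note: fluorescence read at 667 nm with signal to noise per printed feature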
[2] = ATP-based viability of Huh7 replicon cells – cell-based, CellTiter-Glo luminescence, basal, 48 h, cytotoxicity control for HCV replication inhibitor project, primary screen (AID 1143); settings: higher = more signal, called active from +8 up or from −8 down;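 note: Huh7 hepatoma cells carrying a hepatitis C replication reporter with no stimulus; test concentration not given here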
[3] = Pseudomonas biofilm growth suppression – PAO1 strain, BacTiter-Glo luminescence, LB-PBS, primary screen (AID 1144); settings: P. aeruginosa PAO1 biofilm, 12 h, higher = more signal
[4] = basal CRE-LacZ reporter activity in PC12 – cell-based, unstimulated, primary screen (AID 1145); settings: no forskolin, luminescence, 4.5 h, higher = more signal, called active from +8 up or from −8 down
[5] = forskolin-driven CRE-LacZ activity in PC12 – cell-based, CRE-LacZ reporter, forskolin-stimulated, primary screen (AID 1146); settings: luminescence, 4.5 h, higher = more signal, called active from +8 up or from −8 down;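 note: PC12 cells with 6xCRE LacZ reporter stimulated by forskolin 10 µM; beta-galactosidase reporter signal reflecting CREB driven transcription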
[6] = target: Streptavidin (Streptomyces avidinii) (UniProt P22629); experiment: compounds binding control protein streptavidin – biophysical, small-molecule microarray, 635/667 nm fluorescence, artefact control for SMM compound annotation, primary screen (AID 1147); settings: higher = more signal;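 note: signal reflects streptavidin binding to arrayed compounds as a control protein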
Sequence of Streptavidin (Streptomyces avidinii) (P22629 whole entry, looked up): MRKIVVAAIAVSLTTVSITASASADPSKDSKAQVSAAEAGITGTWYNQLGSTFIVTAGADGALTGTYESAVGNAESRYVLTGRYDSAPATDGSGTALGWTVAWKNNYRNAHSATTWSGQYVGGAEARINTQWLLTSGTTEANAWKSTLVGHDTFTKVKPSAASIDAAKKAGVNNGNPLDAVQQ

[7] = probe aInhba binding on compound microarray – biochemical, small-molecule microarray, 635/667 nm fluorescence, primary screen (AID 1148); settings: higher = more signal;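 note: score merges 667nm spot fluorescence with signal-to-noise for antibody binding to printed compounds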
[8] = target: Torsin-1A (Homo sapiens) (UniProt O14656); experiment: TOR1A wild-type binding on microarray – cell lysate, small-molecule microarray, lysate, 635/667 nm, primary screen (AID 1149); settings: COS7 hTOR1A-WT lysate, 635 nm fluorescence, higher = more signal
Sequence of Torsin-1A (Homo sapiens) (O14656 whole entry, looked up): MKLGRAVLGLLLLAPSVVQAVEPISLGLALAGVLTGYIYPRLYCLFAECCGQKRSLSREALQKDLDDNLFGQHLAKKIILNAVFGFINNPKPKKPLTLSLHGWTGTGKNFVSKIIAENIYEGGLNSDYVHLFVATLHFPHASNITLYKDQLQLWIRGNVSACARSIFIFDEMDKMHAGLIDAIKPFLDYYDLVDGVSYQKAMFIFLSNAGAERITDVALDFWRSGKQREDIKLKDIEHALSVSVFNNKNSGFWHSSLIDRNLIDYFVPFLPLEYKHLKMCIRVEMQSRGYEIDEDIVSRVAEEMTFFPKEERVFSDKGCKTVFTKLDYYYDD

[9] = target: Torsin-1A (Homo sapiens) (UniProt O14656); experiment: torsin A mutant lysate binding on microarrays – cell lysate, small-molecule microarray, COS7 lysate, 635/667 nm fluorescence, primary screen (AID 1150); settings: COS7 hTOR1A mutant lysate, 635 nm fluorescence, higher = more signal;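 note: score pools 667 nm emission and signal to noise measuring lysate protein binding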
[10] = test system: Sonic hedgehog protein (Shh); experiment: Sonic hedgehog microarray binding compounds – biochemical, small-molecule microarray, 635/667 nm fluorescence, primary screen (AID 1151); settings: 635 nm fluorescence, higher = more signal;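 note: Shh protein binding to compounds spotted on small-molecule microarray slides; score combines spot fluorescence intensity with signal-to-noise across triplicate slides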
[11] = optical density shifts of acrAB sulA E. coli – strain DRC41, OD650, 48 h, E. coli filamentation inducer project, primary screen (AID 1152); settings: higher = more signal, called active from +8 up or from −8 down;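 note: E. coli MC1000 strain DRC41 lacking acrAB efflux pump and sulA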
[12] = probe aLefty1 binding on compound microarray – biochemical, small-molecule microarray, 635/667 nm fluorescence, primary screen (AID 1153); settings: higher = more signal;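 note: score merges spot fluorescence with signal-to-noise ratio from the scanned slide images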
[13] = plasmodial surface anion channel blockers, osmotic lysis – cell-based, P. falciparum Indochina, OD700, 1 h, primary screen (AID 1154); settings: P. falciparum Indochina infected RBC osmotic lysis, higher = more signal, called active from +8 up or from −8 down
[14] = plasmodial surface anion channel blockers, osmotic lysis – cell-based, P. falciparum Indochina, OD700, 2 h, primary screen (AID 1155);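 note: lysis reports solute entry through the parasite surface anion channel PSAC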; settings: P. falciparum Indochina infected erythrocytes, higher = more signal, called active from +8 up or from −8 down
[15] = changes in parasitized red cell lysis, either direction – P. falciparum Indochina, OD700, 3 h, PSAC antagonist project, primary screen (AID 1156); settings: P. falciparum-infected erythrocytes, osmotic lysis, higher = more signal, called active from +8 up or from −8 down
[16] = plasmodial surface anion channel blockers, osmotic lysis – cell-based, P. falciparum Indochina, OD700, 18 h, primary screen (AID 1157); settings: P. falciparum Indochina infected erythrocytes, osmotic lysis OD700, 18 h; higher = more signal, called active from +8 up or from −8 down
[17] = S6 kinase pathway phospho-S6 level changes – cell-based, A549, cytoblot, luminescence, serum-stimulated, primary screen (AID 1158); settings: 5 h, higher = more signal;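 note: serum-stimulated A549 lung adenocarcinoma cells; signal is phosphorylated S6 detected by cytoblot immunostaining with HRP secondary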
[18] = target: NADPH oxidase 2 (Homo sapiens) (UniProt P04839); experiment: compounds shifting NOX2 Amplex Red fluorescence – cell-based, HEK293-NOX2, PMA-stimulated, NOX inhibitor project, primary screen (AID 1159); settings: 45 min, higher = more signal, called active from +8 up or from −8 down; note: test concentration not given here
Sequence of NADPH oxidase 2 (Homo sapiens) (P04839 whole entry, looked up): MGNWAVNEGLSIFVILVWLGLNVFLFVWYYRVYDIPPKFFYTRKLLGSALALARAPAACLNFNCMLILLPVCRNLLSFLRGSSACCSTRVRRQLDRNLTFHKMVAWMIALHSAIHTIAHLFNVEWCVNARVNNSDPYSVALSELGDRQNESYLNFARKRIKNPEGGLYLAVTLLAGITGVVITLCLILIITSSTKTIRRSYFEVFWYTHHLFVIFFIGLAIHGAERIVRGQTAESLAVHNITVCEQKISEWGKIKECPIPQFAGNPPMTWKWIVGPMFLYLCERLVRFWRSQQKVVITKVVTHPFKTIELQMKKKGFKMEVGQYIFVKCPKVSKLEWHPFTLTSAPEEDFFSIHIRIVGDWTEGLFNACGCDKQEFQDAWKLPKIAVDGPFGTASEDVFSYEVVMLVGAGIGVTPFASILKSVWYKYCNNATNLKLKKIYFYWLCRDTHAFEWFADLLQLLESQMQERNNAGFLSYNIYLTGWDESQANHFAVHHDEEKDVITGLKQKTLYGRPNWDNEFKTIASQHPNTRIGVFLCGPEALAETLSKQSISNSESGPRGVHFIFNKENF

[19] = target: NADPH oxidase 4 (Homo sapiens) (UniProt Q9NPH5); experiment: compounds shifting NOX4 Amplex Red fluorescence – cell-based, HEK293-NOX4, tetracycline-induced, NOX inhibitor project, primary screen (AID 1160); settings: HEK293-NOX4, Amplex Red H2O2 fluorescence, 45 min; higher = more signal, called active from +8 up or from −8 down
Sequence of NADPH oxidase 4 (Homo sapiens) (Q9NPH5 whole entry, looked up): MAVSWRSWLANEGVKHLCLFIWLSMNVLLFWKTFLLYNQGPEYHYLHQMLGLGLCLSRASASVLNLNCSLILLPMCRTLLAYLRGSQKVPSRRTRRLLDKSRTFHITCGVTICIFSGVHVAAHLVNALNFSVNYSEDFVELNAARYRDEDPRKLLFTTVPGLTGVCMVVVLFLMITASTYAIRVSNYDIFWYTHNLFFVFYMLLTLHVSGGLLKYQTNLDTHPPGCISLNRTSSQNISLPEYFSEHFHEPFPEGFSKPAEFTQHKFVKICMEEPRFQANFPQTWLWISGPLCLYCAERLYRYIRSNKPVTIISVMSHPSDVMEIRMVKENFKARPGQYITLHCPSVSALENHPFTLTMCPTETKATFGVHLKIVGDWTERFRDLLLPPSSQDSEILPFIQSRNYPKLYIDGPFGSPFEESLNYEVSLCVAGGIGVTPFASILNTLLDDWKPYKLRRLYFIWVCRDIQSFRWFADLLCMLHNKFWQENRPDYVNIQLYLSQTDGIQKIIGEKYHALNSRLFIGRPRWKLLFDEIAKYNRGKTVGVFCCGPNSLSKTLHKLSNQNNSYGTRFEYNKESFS

[20] = target: NADPH oxidase 5 (Homo sapiens) (UniProt Q96PH1); experiment: compounds shifting NOX5 Amplex Red fluorescence – cell-based, HEK293-NOX5, NOX inhibitor project, primary screen (AID 1161); settings: HEK293-NOX5, ionomycin, 45 min, higher = more signal
Sequence of NADPH oxidase 5 (Homo sapiens) (Q96PH1 whole entry, looked up): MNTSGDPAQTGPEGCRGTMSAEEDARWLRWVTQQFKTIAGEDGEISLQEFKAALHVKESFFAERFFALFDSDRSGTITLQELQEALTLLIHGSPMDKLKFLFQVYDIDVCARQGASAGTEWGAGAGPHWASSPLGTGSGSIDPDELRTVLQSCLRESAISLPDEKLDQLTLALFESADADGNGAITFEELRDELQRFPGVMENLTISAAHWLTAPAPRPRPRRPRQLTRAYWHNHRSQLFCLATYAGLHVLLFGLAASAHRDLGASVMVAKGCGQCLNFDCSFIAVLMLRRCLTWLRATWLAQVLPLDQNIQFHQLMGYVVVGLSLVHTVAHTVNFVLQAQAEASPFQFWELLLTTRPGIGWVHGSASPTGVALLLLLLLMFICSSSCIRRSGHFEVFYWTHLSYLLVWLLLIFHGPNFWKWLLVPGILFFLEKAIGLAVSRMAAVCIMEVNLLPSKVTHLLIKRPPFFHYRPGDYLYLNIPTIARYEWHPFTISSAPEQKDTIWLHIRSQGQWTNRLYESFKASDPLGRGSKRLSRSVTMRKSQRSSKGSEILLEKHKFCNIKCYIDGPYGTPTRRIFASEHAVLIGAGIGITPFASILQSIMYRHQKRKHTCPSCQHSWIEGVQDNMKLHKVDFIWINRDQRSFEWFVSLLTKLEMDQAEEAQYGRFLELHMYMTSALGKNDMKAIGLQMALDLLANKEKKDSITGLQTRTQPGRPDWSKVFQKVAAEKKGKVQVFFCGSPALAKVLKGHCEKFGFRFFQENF

Row | SMILES | composite z-score [1] | z-score [2] | z-score [3] | z-score [4] | z-score [5] | composite z-score [6] | composite z-score [7] | composite z-score [8] | composite z-score [9] | composite z-score [10] | z-score [11] | composite z-score [12] | z-score [13] | z-score [14] | z-score [15] | z-score [16] | z-score [17] | z-score [18] | z-score [19] | z-score [20]
1 | Cc1ccc(S[C@]2(C(=O)NCCCN(C)C)CC(=O)N(Cc3ccccc3Cl)[C@@H]2c2ccc(CO)cc2I)cc1 | -0.256 | -0.826 (inactive) | 0.601 (inactive) | 0.0924 (inactive) | 0.752 (inactive) | -0.245 | -0.157 | -0.601 | -0.679 | -0.995 | 1.02 (inactive) | -0.0573 | 4.18 (inactive) | 0.987 (inactive) | 0.524 (inactive) | 0.498 (inactive) | -0.344 | 0.255 (inactive) | -1.15 (inactive) | 1.78
2 | C=CCC(OC(C)=O)[C@@H]1[C@@H](N(Cc2cc3ccccc3o2)C(=O)c2cccc3ccccc23)c2cc(OCCCO)ccc2N1C(=O)c1ccc2ccccc2c1 (stereo not given in full) | 0.316 | -0.928 (inactive) | 0.26 (inactive) | 3.85 (inactive) | 0.0746 (inactive) | 0.0823 | -0.0791 | 0.523 | 0.132 | 0.198 | -0.546 (inactive) | 0.0931 | 0.92 (inactive) | 0.0881 (inactive) | 0.547 (inactive) | 0.286 (inactive) | 0.552 | -0.764 (inactive) | -0.797 (inactive) | -2.19
3 | COc1ccc([Si](C)(C)[C@H]2[C@H](CCO)O[C@@]3(C(=O)N(Cc4ccc(N5CCOC5=O)cc4)c4ccccc43)[C@@H]2C)cc1 | -0.159 | -3.29 (inactive) | -0.232 (inactive) | 2.2 (inactive) | -2.06 (inactive) | 0.346 | -0.0791 | 0.216 | 0.0362 | 0.397 | 0.257 (inactive) | 0.203 | 34.9 (active) | 32.8 (active) | 1.63 (inactive) | 6.38 (inactive) | 0.419 | -0.372 (inactive) | 1.75 (inactive) | 0.908
